dFosB act = activators of mouse delta FosB homodimer | P13346 | purified delta FosB, TAMRA-CDK5 oligo fluorescence polarization; percent of positive-control signal above neutral wells | activation, % at 25 µM | 340,000 compounds, 0.99% hits | AID 493131;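 active means mean activation above about 17%, with every replicate also reaching it, limit read from the data, passing the limit was not always enough; inconclusive means only one of the two conditions met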
Target sequence (P13346 whole entry, looked up): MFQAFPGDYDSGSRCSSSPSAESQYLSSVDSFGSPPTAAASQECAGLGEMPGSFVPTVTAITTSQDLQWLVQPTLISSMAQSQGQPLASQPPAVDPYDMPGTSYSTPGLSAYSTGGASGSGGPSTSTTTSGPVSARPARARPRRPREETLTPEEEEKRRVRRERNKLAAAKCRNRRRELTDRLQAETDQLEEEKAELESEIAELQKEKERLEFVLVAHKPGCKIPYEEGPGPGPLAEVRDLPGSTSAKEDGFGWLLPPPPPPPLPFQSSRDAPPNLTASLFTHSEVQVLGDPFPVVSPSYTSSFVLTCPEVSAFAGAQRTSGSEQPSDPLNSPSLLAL
CR mimetic SO = lowers age-related superoxide in aged yeast cells; S. cerevisiae aged cells, superoxide DHE fluorescence; hits give low values; superoxide response (% of plate mean), % at 10 µM; 330,000 compounds, 0.18% hits; AID 2690;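 active means superoxide response under a set limit, about three screen SD below normal, cut at about 65% in these data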;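 further: yeast aged for seven days with compound at 30 °C before DHE staining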
UBC13 polyUb = inhibitors of human UBC13 polyubiquitin chain formation. P61088. TR-FRET. inhibition, % at 20 µM. 330,000 compounds, 0.47% hits. AID 485273; in the data active means inhibition above about 45%, passing the limit was not always enough; inconclusive means no clear call, values can overlap the other calls
Target sequence (P61088 whole entry, looked up): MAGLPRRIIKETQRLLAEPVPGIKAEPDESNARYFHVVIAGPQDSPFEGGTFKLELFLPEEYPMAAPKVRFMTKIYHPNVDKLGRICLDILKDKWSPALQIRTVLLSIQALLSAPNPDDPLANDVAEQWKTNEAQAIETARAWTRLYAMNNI
GRIN3A LBD mod = modulators (binders) of human NR3A ligand-binding domain | NR3A LBD differential scanning fluorimetry, Tm shift; 0% = protein alone, 100% = glycine-bound protein | Tm shift relative to glycine control, % at 25 µM | 340,000 compounds, 2.5% hits | AID 1259313;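 active means melting temperature shift of at least 10% of the positive control shift, at one fixed dose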
NALP1 inh = inhibitors of NALP1 inflammasome in yeast; S. cerevisiae NALP1/ASC/caspase-1 growth, X-gal OD620, 72 h; inhibition, % at 10 µM; 280,000 compounds, 0.61% hits; AID 2071; in the data active means inhibition mostly above about 24%, no sharp cut-off; inactive means mostly below about 32%
Hits are given with their value; 0 = inactive; ? = inconclusive; - = no result given. In the library only some 4.3% were active in any assay of this set; here they are far more common.

SMILES	dFosB act	CR mimetic SO	UBC13 polyUb	GRIN3A LBD mod	NALP1 inh
CCOc1ccc2nc(NC(=S)N(C)C)sc2c1	0	0	0	30	0
O=C(Nc1ccc(C(=O)N2CCCCC2)cc1)Nc1cccc(Cl)c1	0	0	0	13	0
COC(=O)c1c(NC(=O)c2ccccc2)sc2c1CC(C)(C)NC2(C)C	0	0	0	0	0
c1cc(-c2cc3cc(N4CCOCC4)ccc3o2)cs1	0	0	0	0	-
Cc1[nH]n(-c2ccc([N+](=O)[O-])cc2)c(=O)c1C=NCC1CCCO1 (stereo unspecified)	0	0	0	0	0
c1ccc2c(Cn3nnc4ccccc43)cccc2c1	0	0	0	11	0
O=C(Nc1cc(Br)ccc1O)c1cnn2c(C(F)F)cc(C3CC3)nc12	0	0	0	14	0
COc1ccc(C(O)(CCC(C)C)C(CN2CCOCC2)c2ccc(Cl)cc2)cc1 (stereo unspecified)	0	0	0	16	0
CCN(C(=O)COC(=O)c1c(-c2ccccc2)noc1C)c1c(N)n(Cc2ccccc2)c(=O)[nH]c1=O	0	0	0	14.5	0
CN1C[C@@H]2[C@@H]3C(=O)N(C)C(=O)[C@@H]3[C@](C)(C1=O)N2C(=O)c1ccc(Cl)c(Cl)c1	0	-	-	0	-
O=C(Nc1cccc(Cl)c1)c1cc(S(=O)(=O)NCCc2ccc(Cl)cc2)ccc1F	0	0	0	32	0
COC(=O)c1sc(NC(=O)c2cc3c(s2)CCCC3)nc1C	0	0	0	0	33
O=C(Nc1cc2c3c(c1)CC(=O)N3CCC2)C1CCCCC1	0	0	0	0	-
Cc1ccc2cc(/C=N/Nc3nc4ccccc4[nH]3)c(Cl)nc2c1	0	-	-	12	0
CSc1cccc(NC(=O)CC2Oc3ccccc3NC2=O)c1 (stereo unspecified)	37	0	0	0	0
COc1cc2c(cc1O)CC[n+]1cc3c(OC)c(OC)ccc3cc1-2	0	0	0	0	0
O=CNn1cnc2c(oc3nc(-c4ccccc4)cc(-c4ccco4)c32)c1=O	0	0	0	29	0
O=C(O)c1cccc(NC(=O)c2cc(S(=O)(=O)N3CCOCC3)cs2)c1	0	0	0	0	0
COc1ccc(-n2nc(C(=O)NCC(=O)NCC3COc4ccccc4O3)c3ccccc3c2=O)c(OC)c1 (stereo unspecified)	0	0	0	0	0
COc1cccc(C2CC(c3cccs3)=NN2C(=O)c2ccco2)c1O (stereo unspecified)	0	0	0	0	0
CCC(=O)NCCCOc1ccccc1	0	0	0	0	27
CCSc1nnc(-c2ccncc2)o1	0	0	0	0	0
CC(=O)c1ccc(S(=O)(=O)N2CCCCC2C(=O)O)cc1 (stereo unspecified)	0	0	0	0	0
CCOc1ccc(N(CC(=O)N2CCOCC2)S(=O)(=O)c2ccc(SC)cc2)cc1	0	0	0	0	0
CCOC(=O)c1c(N)sc(C(=O)Nc2ccccc2F)c1C	0	0	0	0	0
SMILES	dFosB act	CR mimetic SO	UBC13 polyUb	GRIN3A LBD mod	NALP1 inh
O=C(NCc1cc([N+](=O)[O-])ccc1O)c1cc(-c2ccncc2)nc2ccccc12	0	0	0	0	0
COc1ccc2nc(NC(=O)/C=C/c3ccc4c(c3)OCO4)sc2c1	-	0	0	-	0
CC1CCCCC1NCC#CCOc1ccc(Cl)cc1 (stereo unspecified)	0	0	0	0	0
Cc1ccc(C(=O)COC(=O)CNS(=O)(=O)c2ccccc2)cc1[N+](=O)[O-]	0	0	0	18	0
O=[N+]([O-])c1cccc(-c2cnc3ccccc3n2)c1	0	0	0	0	0
O=C(O)C1CC(=O)N(CCc2ccc(F)cc2)C1 (stereo unspecified)	0	0	0	0	0
O=C(CN1c2ccccc2Sc2ccccc21)NNC(=O)Nc1cccc(Cl)c1	0	0	0	18	-
Cc1ccc(/C=C2/SC(=S)N(CCCC(=O)Nc3cc([N+](=O)[O-])ccc3O)C2=O)cc1	0	0	0	0	0
CC(/C=C/c1ccco1)=N\NC(=O)CNc1ccc2ccccc2c1	0	0	0	0	20
NC1=NC(=O)/C(=C\c2ccc(O)c([N+](=O)[O-])c2)S1	0	0	0	0	0
CC(=O)C1=C(NC(=O)c2ccccc2F)C[C@@H]2[C@H]1C2(C)C	0	0	0	14	0
C=CCSC(=S)NC1CCS(=O)(=O)C1 (stereo unspecified)	0	0	0	0	82
Cc1ccc(Oc2ncccc2CO)cc1	0	0	0	0	0
CCOC(=O)c1sc(NC(=O)c2cccc(S(=O)(=O)N3c4ccccc4CC3C)c2)cc1C (stereo unspecified)	0	0	0	13.1	0
CCOC(=O)c1sc(-c2ccc(Br)cc2)cc1N	0	0	0	15.6	0
C=C(C)C(=O)N1CC2(CC(c3cccc(NC(=O)/C(C)=C\C)c3)=NO2)C[C@H]1C(N)=O (stereo partly specified)	0	0	0	0	-
COc1ccc(S(=O)(=O)Nc2ccc(-c3ccc4nnc(C)n4n3)cc2)c(OC)c1	21.8	0	0	0	-
Cn1cccc1/C=C1\SC(=Nc2cccc(O)c2)NC1=O	0	0	0	26	0
Cc1cc([N+](=O)[O-])nn1CCCC(=O)Nc1sc2c(c1C(N)=O)CCCC2	0	0	0	17	0
CN(Cc1ccccc1)S(=O)(=O)c1ccccc1Br	0	0	-	0	-
COc1ccc(-c2ccc([C@H]3[C@H]4C=CC[C@@H](C)[C@@H]4C(=O)N3Cc3ccccc3)c(F)c2)cc1	0	0	0	15.7	0
COc1ccc(-c2sc3ccc(N4CCOCC4)cc3c2C#CCCO)cc1	0	0	0	0	-
CCc1cc2cc(C)ccc2nc1SCC(=O)NC1CCCC1	0	0	0	0	0
CCOC(=O)c1cc2occc2n1Cc1ccc(F)cc1	0	0	0	15.3	0
COc1ccc2nc(NC(=O)c3cccs3)sc2c1	-	0	0	19	0
SMILES	dFosB act	CR mimetic SO	UBC13 polyUb	GRIN3A LBD mod	NALP1 inh
N#C/C(=C\c1cccc(Br)c1)C(=O)N1CCCCC1	0	0	0	0	0
Nc1ccc(-c2cc(-c3ccc(N)cc3)nc(-c3ccccc3)n2)cc1	0	0	0	25.2	0
N/C(=N\OC(=O)c1ccccc1Br)c1cccc([N+](=O)[O-])c1	0	0	0	0	0
COc1ccc(O)c(-c2cc(-c3cccc(Br)c3)n[nH]2)c1	0	0	0	16	0
Cn1cccc1-c1nc2ccc(NC(=O)c3cccs3)cc2[nH]1	0	0	0	16	0
Nc1nc2nonc2nc1N1CCCCC1	0	0	0	15	0
O=C(c1ccc(NS(=O)(=O)c2ccc3[nH]c(=O)[nH]c3c2)cc1)N1CCN(c2ccccc2)CC1	0	0	0	0	-
CCOC(=O)c1sc(Nc2cccc(C)c2C)nc1C	-	0	0	-	0
Cc1nc(-c2cccc(NC(=O)c3ccc(-n4nccc4C)cc3)c2)cs1	0	0	0	23.1	-
O=C(CCc1ccccc1)NNC(=O)Nc1ccc(Br)cc1	0	0	0	11.9	0
